INHIBITION data for 56 compounds are collected here from ChEMBL document CHEMBL4513216, “Probing the Open Global Health Chemical Diversity Library for Multistage-Active Starting Points for Next-Generation Antimalarials” (ACS Infect Dis, 2020).

Out of some 69,000 compounds screened, about 8,600 (12%) showed an effect of 50% or more. The list comes from a sample in which strong results are over-represented; it also holds similar structures and randomly drawn compounds.

The assay relates to Plasmodium berghei. Nature of the assay: Screen against P. berghei liver stage (PbLuc), transformed with Luciferase, at 10uM. It is filed as functional, HepG2. The conditions noted are these: tested at 10 uM.
For the compound `Cc1ccccc1OCCCC(=O)NCC1CN(C)CCO1` (stereo unspecified), the INHIBITION was 22.265%. Consider `CCN1CCN(c2ncc(-c3cc(C)no3)c(-c3ccc(C)s3)n2)CC1`, for which the INHIBITION is reported as 57.4%. On to `COC(=O)CC(NC(=O)c1cc(OC)c2c(c1)OCCO2)c1cccs1` (stereo unspecified), for which the INHIBITION was found to be 29.4%. Take `CCN(CC(C)O)C(=O)Nc1cnn(CCOC)c1` (stereo unspecified): the INHIBITION is recorded as 29.8%. As to `Cc1nc(NC(=O)c2cccnc2N2CCOCC2)sc1C`, the INHIBITION was 62.9%. In the case of `O=C(CCOCC(F)(F)F)N1CCCC1c1noc(C2CC2)n1` (stereo unspecified), the INHIBITION is reported as -21.5%. For the compound `Cc1cc(C(N)=O)c2c(Br)cccc2n1`, the INHIBITION turned out to be 53.2%. With `CO[C@@H]1CCN(Cc2cccs2)[C@H]1Cc1ccncc1`, the INHIBITION turned out to be 62.5%. The same measure for `CCS(=O)(=O)N1C[C@H]2CN(Cc3cccnc3)C(=O)[C@H]2C1`: -28.2%. With `COc1ccc2c(C)c(C(=O)NCCCc3csc(N)n3)oc2c1` the figure was 43.6%.

Consider `Cc1cnn(CC2CCCN2C(=O)CCc2ccncc2)c1` (stereo unspecified), for which the INHIBITION was -14%. As for `COc1ccccc1C(=O)N1C[C@@H]2CCCCN(CC(N)=O)[C@@H]2C1`, the INHIBITION came to 9.05%.

With `CCCc1n[nH]c(C2CN(C(=O)c3cccc4cn[nH]c34)CCO2)n1` (stereo unspecified), the INHIBITION is on record as -11.9%. The same measure for `OC(CNCc1ccccc1C(F)(F)F)c1ccccc1` (stereo unspecified): 1.98%. With `CS(=O)(=O)NCc1noc2c1CN(C(=O)C1CCC1)CC2` the figure was 18.6%.

With `CN1CCCC(c2cncc(-c3cccc(C(F)(F)F)c3)n2)C1` (stereo unspecified), the INHIBITION amounted to 66.6%.

In the case of `CC(CNC(=O)c1ccc(F)cc1Cl)N1CCCC1` (stereo unspecified), the INHIBITION was 35.6%. `Cc1noc(CNC(=O)C2CSCCC(=O)N2)n1` (stereo unspecified): the INHIBITION was 61.6%. `O=C(CC1CC1)NC1CCc2c(ccc(=O)n2CC2CC2)C1` (stereo unspecified): the INHIBITION was determined as -5.63%. The same measure for `Cc1nc(CN(C)C2CCN(CC3CCC3)C2)no1` (stereo unspecified): 18.2%.

Consider `Cc1nc[nH]c1CN(C)CC1CCCN(CCc2ccc(Cl)cc2)C1` (stereo unspecified), for which the INHIBITION stood at 33.7%. For the compound `COCC1Cn2nnc(-c3cnn(C)c3)c2CN1Cc1ccsc1` (stereo unspecified), the INHIBITION is given as 33.4%. For the compound `Cc1cnn(CC2CCCN2C(=O)CN(C)C2CC2)c1` (stereo unspecified), the INHIBITION was 29.7%.

On to `COC(=O)CN1CCCN(C(=O)CCOc2cccc(C)c2C)CC1`, for which the INHIBITION is reported as 29.7%. As to `Cc1cccc(Nc2cccc(C3CCCN(Cc4ncc[nH]4)C3)n2)n1` (stereo unspecified), the INHIBITION turned out to be 64.1%. With `O=C1CCC2(CCC(NC(=O)NCc3cccnc3)CC2)N1` (stereo unspecified) the figure was 35.8%; with `N#Cc1ccc(F)c(CN(CC(=O)N2CCCC2)CC2CCCO2)c1` (stereo unspecified), -13.5%. With `Cc1cc(-c2cnc(NC3CC3)nc2-c2ccco2)on1`, the INHIBITION is -21.4%.

Regarding `O=C(O)C1(Cc2cccc(-c3ccc(F)cc3)c2)CCOCC1`, the INHIBITION came to -22.6%. With `CCc1ccccc1CN1CCn2nc(CNC(C)=O)cc2C1` the figure was 22%. Turning to `Cc1ccc2[nH]c(C3CCN(CC(N)=O)CC3)nc2c1`, the INHIBITION is recorded as -9.51%.

Turning to `CN(Cc1ccco1)C(=O)CN1C(=O)c2ccccc2C1=O`, the INHIBITION is reported as 33.4%. Regarding `O=C(CCCc1nnc(-c2ccccc2)o1)N1CCC1`, the INHIBITION is 28.8%. `CC(=O)N1CCN(C(=O)c2[nH]nnc2Nc2ccccc2F)CC1`: the INHIBITION amounted to -1.45%.

In the case of `Cc1ccc(CNC(=O)NC2CCCc3c2cnn3CCO)cn1` (stereo unspecified), the INHIBITION came to 53.4%. As for `Cc1ccc(NC(=O)CCc2cnn(C)c2)cc1F`, the INHIBITION worked out at 22.3%. Take `Cc1ccc(CNC(=O)CN2CCN(CCO)CC2)s1`: the INHIBITION was found to be 5.64%.

Turning to `c1cnc(N2CCc3onc(CN4CCOCC4)c3C2)cn1`, the INHIBITION is given as 12.6%. In the case of `C=C(C)COc1cccc(CNC(CC)c2ccnn2C)c1` (stereo unspecified), the INHIBITION amounted to 66.6%.

Regarding `FC(F)(F)C1CCc2nnc(CNCc3ccsc3)n2C1` (stereo unspecified), the INHIBITION came to 37%. With `O=C(O)CC1COCCN1Cc1ccccc1-c1ccccc1` (stereo unspecified), the INHIBITION is -4.56%. For `CC(O)CN(C(=O)NC1CC1)C(C)C` (stereo unspecified), the INHIBITION stood at 55.4%. Consider `O=C(NCc1ccccc1OCC1CC1)C1CCOC1` (stereo unspecified), for which the INHIBITION was 56.5%. As for `COCCn1ccc(NCc2scnc2C)n1`, the INHIBITION is 17.7%. `Cc1ccc(C(=O)N(C2CC2)C2CC(=O)NC2=O)cc1F` (stereo unspecified): the INHIBITION turned out to be 50.3%.

For the compound `CCc1ncc(C(=O)NCCNc2ccncc2)s1`, the INHIBITION is on record as 23.4%. As for `CC(C)CN1C(=O)CO[C@@H]2CN(C(=O)N3CCOCC3)C[C@H]21`, the INHIBITION was 29%. As for `Cc1ccc2c(n1)N(Cc1cccnc1)CCN(C(=O)C1CC1)C2`, the INHIBITION is listed as 31.1%. With `CS(=O)(=O)NCCCNC(=O)NCc1ccccc1`, the INHIBITION is on record as -40.2%.

For the compound `CCn1cc(CNc2ccc(F)c(F)c2)cn1`, the INHIBITION stood at -8%.

As for `O=C(c1ccncc1)N1Cc2ccccc2OC2(CCOCC2)C1`, the INHIBITION worked out at 20.5%.

As for `Cc1cccc(CN2CCc3onc(CO)c3C2)n1`, the INHIBITION is 28.5%.

As for `O=C(c1cc[nH]n1)N1CCc2onc(COc3cccnc3)c2C1`, the INHIBITION came to 67.2%. Take `CC(C)CSCCN1CCN(S(C)(=O)=O)CC1`: the INHIBITION stood at 45.3%. With `CN1CCC(C(=O)N2CCC(c3ccc4c(N)n[nH]c4n3)CC2)CC1` the figure was 34.75%; with `O=C(CCn1cccn1)NCCOc1ncc(Cl)cc1Cl`, 53.3%.
